Measured values reported in PubChem BioAssay.
Active and inactive are the calls of the source.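 Rule for the calls, unless noted: active = NADPH fluorescence slope more negative than the mean of all samples by about 3 SD, 99.7% confidence; inactive = the rest.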

Key:
[1] = inhibitors of TNFa-induced NFkB p65 translocation, primary screen, imaging, HUVEC, MLSMR starter and 10KST1 sets (AID 438;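 active = inhibition above 20% together with a positive visual image hit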;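 note: compound added about 3h40 before a 20 min TNFalpha stimulation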;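 for inhibition: signal is the nuclear over cytoplasmic p65 intensity ratio per well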); conditions: HUVEC TNFa-induced p65 nuclear translocation; cell count: measured here: nuclei count (cytotoxicity indicator), at 2.08 µM; inhibition: at 2 µM, stronger effect = higher value, 0% TNFa-plus-vehicle, 100% no-TNFa wells
[2] = inhibitors of mutant huntingtin aggregation, primary screen, imaging, exon1htt(103Q)mCFP cells, high-content imaging (AID 483;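 active = visual image review flags a hit and inhibition of aggregation exceeds 20%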;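 note: compound exposure lasted 3 days before fixation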;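 for nuclei count: percent of the per-plate median nuclei count of sample wells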); conditions: exon1htt(103Q)mCFP cell line, aggregate imaging, at 2 µM; inhibition of aggregation: stronger effect = higher value; nuclei count: measured here: cell count, toxicity
[3] = inhibitors of E-selectin induction by TNFa, primary screen, imaging, HUVEC, immunofluorescence, MLSMR starter and 10KST1 sets (AID 487;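 active = visually confirmed hit in the image check and inhibition above 20%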;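 for inhibition: signal is fraction of cell area covered by stained E-selectin grains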;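 for nuclei count: 100% = median nuclei count of all wells on the same plate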); conditions: HUVEC TNFalpha-induced E-selectin immunofluorescence imaging, at 2 µM; inhibition: stronger effect = higher value; nuclei count: measured here: cell number, toxicity
[4] = target: Voltage-gated potassium channel subunit beta-2 (Rattus norvegicus) (UniProt P62483); assay: KvBeta enzyme negative modulators, primary screen, biochemical, NADPH fluorescence (AID 622;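 active = fluorescence slope higher than the sample average by over 3 SD, cut at about -0.22 in these data, passing the limit was not always enough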;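 note: slope of raw intensity against log time taken from 70 to 1610 s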); conditions: recombinant KvBeta, 4-cyanobenzaldehyde reduction, at 10 µM, stronger effect = higher value
Sequence of Voltage-gated potassium channel subunit beta-2 (Rattus norvegicus) (P62483 whole entry, looked up): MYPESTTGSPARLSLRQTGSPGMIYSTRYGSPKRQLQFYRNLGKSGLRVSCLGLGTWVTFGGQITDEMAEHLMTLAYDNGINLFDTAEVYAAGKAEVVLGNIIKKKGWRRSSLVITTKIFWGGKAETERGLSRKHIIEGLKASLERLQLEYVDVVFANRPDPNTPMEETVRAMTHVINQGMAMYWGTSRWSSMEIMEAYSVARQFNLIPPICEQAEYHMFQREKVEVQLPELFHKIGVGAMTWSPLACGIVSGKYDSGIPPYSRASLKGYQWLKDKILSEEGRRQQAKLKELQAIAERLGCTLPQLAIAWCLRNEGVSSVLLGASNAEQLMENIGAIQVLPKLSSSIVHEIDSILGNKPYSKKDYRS

[5] = target: Voltage-gated potassium channel subunit beta-2 (Rattus norvegicus) (UniProt P62483); assay: KvBeta positive modulators, primary screen, biochemical, NADPH fluorescence (AID 623); conditions: Recombinant KvBeta, NADPH fluorescence decrease slope, 10 min; at 10 µM; stronger effect = lower value;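 note: fluorescence intensity change per second fitted from 20 to 320 s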
[6] = target: Alpha-2C adrenergic receptor (Homo sapiens) (UniProt P18825); assay: modulators of alpha2C/GIRK thallium flux, primary screen, cell-based, HEK293 alpha2C/GIRK1/2 (AID 624;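 active = fluorescence slope after compound addition differing from the mean of all screened samples at 99.7% confidence, in either direction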;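 note: slope of fluorescence ratio to pre-addition baseline per second over 15 to 24 s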); conditions: thallium flux BTC fluorescence, at 10 µM, actives lie on both sides
Sequence of Alpha-2C adrenergic receptor (Homo sapiens) (P18825 whole entry, looked up): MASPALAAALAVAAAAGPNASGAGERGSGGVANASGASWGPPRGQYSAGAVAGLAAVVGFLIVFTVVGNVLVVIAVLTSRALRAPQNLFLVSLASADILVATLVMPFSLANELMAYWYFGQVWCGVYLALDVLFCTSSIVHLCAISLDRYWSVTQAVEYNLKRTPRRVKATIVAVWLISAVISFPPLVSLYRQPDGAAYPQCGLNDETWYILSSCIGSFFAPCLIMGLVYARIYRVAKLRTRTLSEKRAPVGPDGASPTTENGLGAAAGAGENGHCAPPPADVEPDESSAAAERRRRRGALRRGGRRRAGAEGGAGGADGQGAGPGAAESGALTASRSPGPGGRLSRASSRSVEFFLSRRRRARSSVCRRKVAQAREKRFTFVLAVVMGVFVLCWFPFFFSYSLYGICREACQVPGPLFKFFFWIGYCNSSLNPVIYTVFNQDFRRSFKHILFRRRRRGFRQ

[7] = inhibitors of Sendai virus-induced IRF3 signaling, primary screen, TLR/RLR signaling modifier project, cell-based, Sendai virus stimulus, luciferase, 10K MLSCN set (AID 602276;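 active = inhibition at or above 50% at 10 µM; inactive = inhibition below 50%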;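 note: firefly luciferase from ISG56 promoter only with Renilla not read in this screen; 0% = Sendai virus plus DMSO and 100% = medium plus DMSO without virus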); conditions: HEK293 RL24 IRF3 luciferase reporter, at 10 µM, stronger effect = higher value
[8] = inhibitors of poly I:C-induced TLR3 signaling, primary screen, cell-based, poly I:C stimulus, luciferase, 10K MLSCN set (AID 602277;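 active = inhibition of the reporter signal at or above 50%; inactive = inhibition below 50%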); conditions: HEK293-TLR3 RL24 IRF3 luciferase reporter, at 10 µM, stronger effect = higher value

| SMILES | cell count [1] | inhibition [1] | inhibition of aggregation [2] | nuclei count [2] [%] | inhibition [3] | nuclei count [3] [%] | fluorescence slope [4] | NADPH fluorescence slope [5] | slope [6] | inhibition [7] | inhibition [8] |
| --- | --- | --- | --- | --- | --- | --- | --- | --- | --- | --- | --- |
| Cc1cc(NS(=O)(=O)Cc2ccccc2)cc(C)c1OCC(=O)N1CCOCC1 | 323 | -3.3% (inactive) | -14.1% (inactive) | 86.8 | -47.7% (inactive) | 104 | -0.478 (inactive) | -4.7e-05 (inactive) | 0.00653 (inactive) | 14.5% (inactive) | 10.6% (inactive) |
| CC1(C)CC(=O)C2=C(C1)OC(=O)C2(NC(=O)c1cccs1)C(F)(F)F (stereo not drawn) | 607 | -8.2% (inactive) | 5.3% (inactive) | 104 | -9.5% (inactive) | 85.7 | -0.598 (inactive) | -4.5e-05 (inactive) | 0.00633 (inactive) | 1.37% (inactive) | 15.7% (inactive) |
| CCOc1ccc(NC(=O)C(C)Sc2nnc(C)n2C)cc1 (stereo not drawn) | 574 | -9.5% (inactive) | 19.3% (inactive) | 74.5 | -33.5% (inactive) | 119 | -0.591 (inactive) | -1.5e-05 (inactive) | 0.00656 (inactive) | -2.49% (inactive) | 20.8% (inactive) |
| CCc1nnc(NC(=O)COC(=O)CN2C(=O)c3ccccc3C2=O)s1 | 375 | 4.7% (inactive) | 7.1% (inactive) | 91.2 | 4.5% (inactive) | 84.7 | -0.53 (inactive) | -4.4e-05 (inactive) | 0.00636 (inactive) | -1.09% (inactive) | 12.5% (inactive) |
| COC(=O)c1[nH]c(C)c(/C(O)=C2\C(=O)C(=O)N(CCN3CCOCC3)C2c2cccs2)c1C (stereo not drawn) | 450 | -4.8% (inactive) | 2.2% (inactive) | 96.3 | -53.2% (inactive) | 126 | -0.254 (inactive) | -2.8e-05 (inactive) | 0.00576 (inactive) | 15.2% (inactive) | 11.2% (inactive) |
| COc1ccc(C)cc1S(=O)(=O)N(CC(=O)O)c1ccccc1 | 343 | 8.1% (inactive) | -8% (inactive) | 91.3 | -90.2% (inactive) | 144 | -0.454 (inactive) | 7.5e-06 (inactive) | 0.00642 (inactive) | 34.7% (inactive) | 21% (inactive) |
| CCOC(=O)c1c(N)sc(C(=O)N2CCOCC2)c1C | 314 | -11.5% (inactive) | 12.2% (inactive) | 103 | -10.6% (inactive) | 119 | -0.345 (inactive) | 2.6e-05 (inactive) | 0.00763 (inactive) | 16.8% (inactive) | 18.1% (inactive) |
| CCOC(=O)C1=C(C)N(C)C(=O)NC1c1ccccc1OC (stereo not drawn) | 692 | -11.4% (inactive) | -20.9% (inactive) | 92.6 | 50.2% (inactive) | 93.2 | -0.4 (inactive) | -1.2e-05 (inactive) | 0.00553 (inactive) | 16.2% (inactive) | 33.7% (inactive) |
